Experimental findings from PubChem BioAssay (NCATS) are described below.

In one experiment the test system is C33A. The experiment is described as follows: Primary qHTS to identify gynecologic anti-cancer compounds using libraries of approved drugs and bioactive compounds (AID 1345084). Also: nearly all actives have a fitted effect of over 55% in size. The following applies: Gynecologic cancer cell panel viability, ATPlite luminescence, 48 h; series mostly up to 57.5 µM. Put shortly: (§1)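 48 h compound exposure at 37 C, 5% CO2; five-point qHTS. ATPlite luminescence readout of cell ATP.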
Background: Quantitative high-throughput screening tests each substance at several concentrations.

In another experiment the test system is CAOV3. The description is as above. The settings on record: Gynecologic cancer cell panel viability, ATPlite luminescence, 48 h; series mostly up to 57.5 µM. An outline of the steps:
as §1
In general terms: In ATP-based viability assays light output follows the ATP content of the culture.

In a further experiment the test system is CASKI. The description is as above. The following applies: Gynecologic cancer cell panel viability, ATPlite luminescence, 48 h; series mostly up to 57.5 µM. An outline of the steps: as §1
In the next experiment the test system is Es-2. Described as above. The following applies: Gynecologic cancer cell panel viability, ATPlite luminescence, 48 h; series mostly up to 57.5 µM. An outline of the steps:
as §1

Another experiment concerns HeLa. The description is as above. The settings on record: Gynecologic cancer cell panel viability, ATPlite luminescence, 48 h; series mostly up to 57.5 µM. Put shortly:
as §1

The test system of a further experiment is JEG-3. Described as above. The following applies: Gynecologic cancer cell panel viability, ATPlite luminescence, 48 h; series mostly up to 57.5 µM. An outline of the steps:
as §1

Another experiment relates to PA-1. The experiment is described as above. The settings on record: Gynecologic cancer cell panel viability, ATPlite luminescence, 48 h; series mostly up to 57.5 µM. Put shortly: as §1
In another experiment the test system is SKOV3. The description is as above. The following applies: Gynecologic cancer cell panel viability, ATPlite luminescence, 48 h; series mostly up to 57.5 µM. An outline of the steps: as §1
A further experiment deals with Tov-21-G. The experiment is described as above. The settings on record: Gynecologic cancer cell panel viability, ATPlite luminescence, 48 h; series mostly up to 57.5 µM. An outline of the steps: as §1
The next experiment deals with Tov112D. Described as above. The following applies: Gynecologic cancer cell panel viability, ATPlite luminescence, 48 h; series mostly up to 57.5 µM. Put shortly: as §1
Another experiment deals with Hek293T. The description is as above. The following applies: Gynecologic cancer cell panel viability, ATPlite luminescence, 48 h, control line for the selectivity index; series mostly up to 57.5 µM. An outline of the steps: as §1
A further experiment has as its system OV90. The experiment is described as above. The following applies: Gynecologic cancer cell panel viability, ATPlite luminescence, 48 h; series mostly up to 57.5 µM. Put shortly:
as §1

Experiment [1] can be described thus: qHTS assay to identify inhibitors of the type 1 interferon - major histocompatibility complex class I in skeletal muscle: Counter screen cell viability and HiBit confirmation (AID 1347412). As to all read-outs here: nearly all actives have a fitted effect of over 60% in size. The following applies: iHSKM muscle cells + IFN-b, HiBiT or CellTiter-Glo, 24 h; for activity change, negative = inhibition: Viability, at 45.9 µM (top of the series). An outline of the steps: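 CRISPR HLA-B*08:01-HiBit immortalized human myoblasts (C25cl48) stimulated with 4 ng/ml IFN-beta and compounds (12-point 1:3, top 46 uM final) for 24 h at 37 C. Duplicate plates read by HiBit lytic luminescence or CellTiter Glo ATP.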

Results filed as inconclusive are left out. A number with no mark means an inactive call. Active and inactive are the calls of the source. Calls follow the shape of the dose curve; as a rule, active = well fitted curve in the direction sought with a large enough effect; inconclusive = small, poorly fitted or top-dose-only effect, or another doubt; inactive = no such curve, though single readings can be large; an effect the other way counts as inactive or inconclusive.
% is scaled to controls: 0 for no effect and ±100 for the full control effect; potency is read from the fitted curve at half-maximal effect.

As to `COc1cc(OC)cc(C(=O)Nc2ccc(Cl)c(-c3nc4ccc(N(C)C)cc4[nH]3)c2)c1`, the Potency result in the experiment with C33A, in the experiment on CAOV3, with CASKI, in the experiment on Es-2, in the experiment with HeLa and with JEG-3 was “inactive” throughout. The Potency result with PA-1, in the experiment on SKOV3, in the experiment with Tov-21-G and with Tov112D was “inactive” in each case.

As to `CC1(C)CC[C@@]2(C(=O)O[C@@H]3O[C@H](CO)[C@@H](O)[C@H](O)[C@H]3O)C(C1)C1=CCC3[C@@]4(C)CC[C@@H](O[C@@H]5O[C@H](C(=O)O)[C@@H](O[C@@H]6OC[C@@H](O)[C@H](O)[C@H]6O)[C@H](O[C@@H]6OC[C@](O)(CO)[C@H]6O)[C@H]5O)C(C)(C)C4CC[C@@]3(C)[C@]1(C)C[C@H]2O` (stereo partly specified), the activity change, negative = cytotoxicity is -0.239% [at 11.6 µM] in the experiment on C33A; -43.7% [at 11.6 µM] in the experiment with CAOV3; -25.1% [at 11.6 µM] in the experiment with CASKI; -7.12% [at 11.6 µM] in the experiment with Es-2; 3.52% [at 11.6 µM] with Hek293T; -1.03% [at 11.6 µM] in the experiment with JEG-3. In addition, the activity change, negative = cytotoxicity was -1.26% [at 11.6 µM] in the experiment on OV90, -34.8% [at 11.6 µM] with PA-1, -2.96% [at 11.6 µM] in the experiment with SKOV3 and -29.7% [at 11.6 µM] in the experiment with Tov112D.

With `Cc1cccc2c1NC(=O)C2(c1ccc(O)cc1)c1ccc(O)cc1`, the Potency entry in the experiment with C33A, in the experiment with CAOV3, in the experiment on CASKI, with Es-2, in the experiment with JEG-3 and with SKOV3 was “inactive” in each case.

For `Cc1cnc(Nc2ccc(F)cc2Cl)nc1-c1c[nH]c(C(=O)NC(CO)c2cccc(Cl)c2)c1` (stereo unspecified), the Potency entry in the experiment on C33A, with CAOV3, in the experiment with CASKI, in the experiment with Es-2, in the experiment with Hek293T and in the experiment on JEG-3 was “inactive” throughout. In addition, the Potency entry in the experiment on SKOV3 and with Tov112D was “inactive” throughout. Moreover, the Potency in the experiment on PA-1 was 8.91 µM (active).

On to `C=C(C)C(=O)O[C@H]1C[C@@](C)(O)C(=O)CC(O)/C(C)=C\[C@H]2OC(=O)C(=C)[C@H]12` (stereo partly specified), for which the Potency result with C33A, with CAOV3, with CASKI, in the experiment on HeLa, in the experiment on Hek293T and in the experiment with JEG-3 was “inactive” throughout. In addition, the Potency entry with OV90 and in the experiment on Tov112D was “inactive” throughout.

For `CN1CCN(C(=O)c2ccc3cc(CCNc4ncnc5ccc(C#N)cc45)ccc3c2)CC1`, the Potency entry in the experiment with C33A, with CAOV3, with CASKI, in the experiment on Es-2, in the experiment on HeLa and in the experiment on Hek293T was “inactive” in each case. Also, the Potency result with Tov-21-G and in the experiment on Tov112D was “inactive” in each case. Moreover, the activity change, negative = inhibition in [1] is 5.79%.

For the compound `Cc1nc([C@](C)(O)CO)sc1-c1cnc(N)c(O[C@H](C)c2cc(F)ccc2-n2nccn2)c1`, the Potency result in the experiment with C33A, in the experiment with CAOV3, in the experiment with CASKI, with Es-2, with JEG-3 and in the experiment with SKOV3 was “inactive” each time. Also, in the experiment with Tov112D, the Potency entry is “inactive”. The Potency in the experiment with HeLa is 8.91 µM (active); in the experiment with PA-1, 11.2 µM (active).

For the compound `CC(C)CCC(=O)CC1c2ccccc2C(=O)N1c1ccc2ccc(Cl)nc2n1` (stereo unspecified), the Potency entry with C33A, in the experiment with CAOV3, with CASKI, with Es-2, in the experiment with Hek293T and in the experiment with OV90 was “inactive” in each case. The Potency result in the experiment with PA-1 and in the experiment with Tov-21-G was “inactive” each time. For the same compound, the Potency in the experiment on Tov112D was 8.91 µM (active).

As to `COc1ncc2cc(C(=O)Nc3cc(C(=O)NCc4cccc(Cl)c4)ccc3Cl)c(=O)[nH]c2n1`, the Potency entry with C33A, with CAOV3, in the experiment with CASKI, with Es-2, in the experiment on Hek293T and with JEG-3 was “inactive” in each case. Further, the Potency entry in the experiment with OV90, with PA-1 and with SKOV3 was “inactive” each time.

As for `O=C(NOCC(O)CO)c1ccc(F)c(F)c1Nc1ccc(I)cc1F` (stereo unspecified), the Potency result in the experiment with C33A, in the experiment on CAOV3, with CASKI, in the experiment with HeLa, in the experiment on Hek293T and in the experiment with JEG-3 was “inactive” throughout. Also, the Potency entry in the experiment with SKOV3 and in the experiment on Tov112D was “inactive” throughout.

`CCC(CC)C(=O)Nc1sc2c(c1C#N)CCC(C(C)(C)CC)C2` (stereo unspecified): the Potency entry with C33A, with CAOV3, in the experiment with CASKI, in the experiment with Es-2, with HeLa and in the experiment on JEG-3 was “inactive” each time. Also, the Potency entry in the experiment with OV90, with PA-1, in the experiment with Tov-21-G and in the experiment with Tov112D was “inactive” in each case.

As for `CC1=C(CCC(C)CC(=O)O)[C@@]2(C)CCCC(C)(C)C2CC1=O` (stereo partly specified), the Potency entry in the experiment with C33A, with CAOV3, with CASKI, in the experiment with Es-2, in the experiment on HeLa and with JEG-3 was “inactive” each time. Also, the Potency entry with OV90, in the experiment on PA-1, with SKOV3, in the experiment with Tov-21-G and with Tov112D was “inactive” throughout.

For `CC[C@@H](N)CNc1ccnc(-c2cc(-c3cnn(C)c3)ccc2O)n1`, the Potency is 8.91 µM (active) in the experiment with C33A; 3.98 µM (active) with CASKI; 20 µM (active) in the experiment with Es-2; 11.2 µM (active) in the experiment with Hek293T; 12.6 µM (active) with JEG-3; 7.94 µM (active) with PA-1. The Potency in the experiment on Tov-21-G was 8.91 µM (active); in the experiment on Tov112D, 10 µM (active). The Potency entry in the experiment on CAOV3 is “inactive”.

As for `Cc1c(NC(=O)c2cc(C(N)=O)nc3cc(F)ccc23)c(C(F)(F)F)nn1Cc1ccc(C#N)cc1`, the Potency entry with C33A, in the experiment on CAOV3, in the experiment on CASKI, in the experiment with Es-2, with Hek293T and with JEG-3 was “inactive” throughout. In addition, the Potency entry with OV90, with PA-1, in the experiment with Tov-21-G and in the experiment on Tov112D was “inactive” throughout. The Potency in the experiment on SKOV3 is 2.24 µM (active).

On to `O=C(NCc1cccc(O)c1)Nc1nc(-c2ccncc2)cs1`, for which the Potency entry with C33A, in the experiment on CAOV3, in the experiment on CASKI, in the experiment with Es-2, with Hek293T and in the experiment on JEG-3 was “inactive” in each case. The Potency result with OV90, with PA-1, with SKOV3, in the experiment with Tov-21-G and with Tov112D was “inactive” each time.

As for `COC(=O)N[C@@H](C)CNc1nccc(-c2cn(C(C)C)nc2-c2cc(Cl)cc(NS(C)(=O)=O)c2F)n1`, the Potency result in the experiment with C33A, in the experiment with CAOV3, with CASKI, with HeLa, in the experiment on Hek293T and in the experiment with OV90 was “inactive” in each case. Besides, the Potency result in the experiment with PA-1 and in the experiment on Tov112D was “inactive” each time. Moreover, in the experiment on Tov-21-G, the Potency was 1.58 µM (active). The activity change, negative = inhibition in [1] was -18.1%.

As to `COCCN1CCN(Cc2ccc(-c3n[nH]c4c3C(=O)c3c(NC(=O)NN5CCOCC5)cccc3-4)cc2)CC1`, the Potency entry with C33A, with CAOV3, in the experiment with JEG-3 and in the experiment on OV90 was “inactive” each time. Moreover, the Potency is 0.282 µM (active) with CASKI; 0.316 µM (active) with Es-2; 0.178 µM (active) in the experiment on Hek293T; 0.251 µM (active) in the experiment on PA-1; 0.282 µM (active) with Tov-21-G; 0.316 µM (active) in the experiment on Tov112D. Moreover, the Potency in [1] (HiBiT) was 0.0701 µM (active). Further, the activity change, negative = inhibition in [1] was 44.8%.

On to `C=CC(C)(C)c1[nH]c2cc3c(cc2c1CC1NC(=O)C2=CCCN2C1=O)C=CC(C)(C)O3` (stereo unspecified), for which the Potency entry with C33A, with CAOV3, in the experiment on CASKI, in the experiment with HeLa, with Hek293T and in the experiment with JEG-3 was “inactive” in each case. Further, the Potency entry in the experiment on OV90, in the experiment on SKOV3, in the experiment on Tov-21-G and in the experiment with Tov112D was “inactive” throughout.
